An excerpt weighted towards active compounds, which were near 3.5% of everything screened.
MITF primary: MITF inhibitors, primary screen, biochemical, AlphaScreen, human; Microphthalmia-associated transcription factor (Homo sapiens), O75030; actives 0.91% (n = 650,000); AID 1259374, 2018; inhibition, % at 2.6 µM; AlphaScreen MITF homodimerization, bead proximity signal; in the data active = inhibition above about 50%;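 note: 0% = vehicle wells with protein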
Target sequence (O75030 whole entry, looked up): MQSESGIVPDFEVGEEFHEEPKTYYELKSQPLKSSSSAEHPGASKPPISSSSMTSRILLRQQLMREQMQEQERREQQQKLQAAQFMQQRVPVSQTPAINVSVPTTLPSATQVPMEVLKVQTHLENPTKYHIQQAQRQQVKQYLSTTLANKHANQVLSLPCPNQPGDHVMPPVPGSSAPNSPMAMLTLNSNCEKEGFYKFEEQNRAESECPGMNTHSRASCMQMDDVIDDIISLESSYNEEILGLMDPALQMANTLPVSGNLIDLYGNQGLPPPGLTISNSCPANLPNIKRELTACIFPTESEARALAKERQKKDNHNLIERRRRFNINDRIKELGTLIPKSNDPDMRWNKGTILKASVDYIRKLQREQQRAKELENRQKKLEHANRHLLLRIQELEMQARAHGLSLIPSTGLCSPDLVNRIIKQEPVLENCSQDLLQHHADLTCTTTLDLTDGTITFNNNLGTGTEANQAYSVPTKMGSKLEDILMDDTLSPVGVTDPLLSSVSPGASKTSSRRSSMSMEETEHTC
TEAD-YAP block: TEAD-YAP interaction inhibition, primary screen, TEAD-YAP interaction inhibitor project, luminescence, HEK-TIYL cells. TEAD-Gal4/YAP UAS-luciferase luminescence. inhibition, % at 9.12 µM. actives 1.4% (n = 640,000). AID 1259422, 2018; in the data active = inhibition above about 32%;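 note: 0% = median of test compound wells and 100% = reference inhibitor wells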
GPR151 activ: activators of human GPR151, primary screen, cell-based, PathHunter beta-arrestin, luminescence; PathHunter beta-arrestin GPR151 cells; actives 1% (n = 650,000); activation, % at 11.2 µM; G-protein coupled receptor 151 (Homo sapiens), Q8TDV0; in the data active = activation above about 4.9%;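 note: 0% = median of compound wells and 100% = cells with positive control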
FBW7 activator: FBW7 E3 ligase activators, primary screen, biochemical, AlphaScreen, human; F-box/WD repeat-containing protein 7 (Homo sapiens), Q969H0; AlphaScreen FBW7–phospho-cyclin E peptide binding, activator screen; normalized activity (activation), % at 26.1 µM; actives 0.13% (n = 650,000); AID 1259310, 2017; in the data active = normalized activity above about 1.9%;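 note: purified mutant Fbw7 with reduced substrate affinity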
MITF confirm: MITF inhibitors, retest of hits, confirmation, biochemical, AlphaScreen, triplicate | shares compounds with MITF primary | actives 16% (n = 4,700) | AlphaScreen MITF homodimerization, biotin/His-MITF beads | inhibition, % at 2.6 µM | AID 1259372, 2018;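 active = inhibition above a cutoff derived from the DMSO control wells, cut at about 28% in these data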;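 note: 0% = MITF dimer wells with DMSO only; inhibitors lower the bead chemiluminescence by keeping MITF from dimerizing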
AlphaScreen DR: AlphaScreen optical interference compounds, dose response, counter-screen, biochemical, HTS; shares compounds with MITF primary; AlphaScreen optical interference counterscreen, cell-free; IC50, µM; actives 6% (n = 480); AID 1259373, 2018; call rule not given here
AlphaScreen intf2: AlphaScreen optical interference compounds, counter-screen for MITF inhibitor project, biochemical, triplicate; shares compounds with MITF primary; LysRS AlphaScreen counterscreen, signal interference; inhibition, % at 2.6 µM; actives 7.6% (n = 4,700); AID 1259376, 2018;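 active = inhibition above a cutoff derived from the DMSO control wells, cut at about 30% in these data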
* hit, by the source's call; / = no result shown; ! = not active in a repeat.

SMILES	MITF primary	TEAD-YAP block	GPR151 activ	FBW7 activator	MITF confirm	AlphaScreen intf2	others
CCOc1ccc(-c2ccc(NC(=O)c3c(OC)cccc3OC)cc2)nn1	99*	-5	2	0	-6	-5
COC(=O)C(NCC(=O)NCc1ccc(Cl)cc1)C(C)C (stereo not given)	66*	5	-1	0	15	19
O=C(CNC(c1ccccc1)c1ccccc1)NNC(=O)c1ccccc1Br	63*	1	0	0	9	17
O=C(COC(=O)c1ccc([N+](=O)[O-])o1)Nc1ccc2c(c1)OC(F)(F)O2	82*	14	1	0	8	13
CN(Cc1ccccc1)C1CCN(Cc2ccccc2[N+](=O)[O-])CC1	59*	4	0	0	-3	4
Cc1cccc(Cn2c(NCCN(C)C)nc3c2c(=O)[nH]c(=O)n3C)c1	5	6	1	0	/	/
O=C(COc1ccccc1)N1CCC(Cn2cnc3ccccc32)CC1	56*	7	-1	0	9	12
CN(C)CCN=CC1=C(O)CC(C)(C)CC1=O	15	-5	0	0	/	/
c1cnc2c(CN3CCc4nncn4CC3)cccc2c1	-12	10	-1	0	/	/
COc1ccccc1CNC(=O)c1oc2ccc3c(c2c1C)C(=O)CC(C)(C)O3	-10	-28	0	0	/	/
Nc1nnc(CC(=O)N/N=C/c2ccc(O)cc2)s1	-1	5	-1	0	/	/
COC(=O)C1=C(C)OC(N)=C(C#N)C1c1ccccc1I (stereo not given)	14	13	-1	0	/	/
CCOC(=O)C1=C(C)N=c2s/c(=C\c3c(F)cccc3Cl)c(=O)n2C1c1ccc(C)cc1 (stereo not given)	-12	-8	-1	0	/	/
CCC(CC)N1CCN(Cc2ccco2)CC1	53*	-5	-1	0	6	2
COCC(=O)Nc1cnn(-c2ccc(C(=O)NCc3ccccc3Cl)cc2)c1	-3	0	-1	0	/	/
COc1cccc(CN2CCN(Cc3ccccn3)CC2)c1	51*	6	-1	0	-2	-8
O=C(N/N=C(/c1ccccc1)C12CN3CN(CN(C3)C1)C2)c1ccc([N+](=O)[O-])cc1	18	5	0	0	/	/
Fc1cccc(CN2CCN(Cc3cccnc3)CC2)c1	85*	-1	1	0	10	16
CCCCN(C)CCCNC(=O)CSCc1ccccc1Cl	76*	4	-1	0	-2	-1
C(=N\Nc1nc(-c2ccccn2)cs1)/c1cccnc1	52*	-4	-2	0	30*	54*
COc1ccc(CNC(=O)N2CCC(Cn3cnc4ccccc43)CC2)cc1	58*	5	0	0	8	17
Cc1cccc(Nc2nc(-c3ccc(O)cc3)cs2)c1	67*	-46	-1	0	8	21
CC#CC(=O)N[C@H](Cc1ccc(-c2cn[nH]c2)cc1)C(=O)N(CCN(C)C)Cc1cccc(OC)c1	0	-2	2	0	/	/
CCC[C@@H]1NC(=O)[C@H]2CN(C(=O)c3cc(Cl)cc(Cl)c3)CCN2C1=O	12	10	0	0	/	/
CCOc1ccc(CN2CCC(C(=O)NCc3ccco3)CC2)cc1	83*	2	-2	0	14	14
SMILES	MITF primary	TEAD-YAP block	GPR151 activ	FBW7 activator	MITF confirm	AlphaScreen intf2	others
CCOC(=O)C1(Cc2cccc(OC)c2)CCCN(C(=O)CCc2ccccn2)C1 (stereo not given)	-3	-35	-1	0	/	/
Cc1cc(C)cc(C(=O)O/N=C(\N)c2ccccn2)c1	15	-44	-1	0	/	/
CCOC(=O)C1CCCN(Cc2cccc(Br)c2)C1 (stereo not given)	53*	-6	2	1	35*	6	AlphaScreen DR=>6.5
CN(C)CC(C)(C)CNC(=O)C1CCN(Cc2cccc(Br)c2)CC1	58*	12	0	1	-3	-2
CS(=O)(=O)NCCSc1nnnn1-c1ccccc1	55*	7	1	0	4	11
O=C(c1cccc(F)c1)N1CCN(Cc2cccc(F)c2)CC1	57*	-6	-1	0	6	16
COc1ccc(CN2CCN(Cc3ccccc3C)CC2)c(OC)c1	83*	10	0	0	10	4
COc1ccc(/C=C2\SC(=O)NC2=Nc2ccccc2)cc1	20	-31	1	0	/	/
COc1ccc2nc(C)cc(Nc3ccccc3OC)c2c1	19	17	-1	1	/	/
CN(C)c1ccc(O)c2c1C[C@H]1C[C@H]3[C@H](N(C)C)C(=O)C(C(N)=O)=C(O)[C@@]3(O)C(=O)C1=C2O	73*!	0	1	0	64*	-15	AlphaScreen DR=>6.5
CCOc1ccc(Br)cc1S(N)(=O)=O	-8	-6	0	0	/	/
Nc1cccc2c1C(=O)N(c1ccccc1)C2=O	52*	-6	0	0	0	10
C=CCc1cc(OC)ccc1OCCN1CCN(C)CC1	67*	16	-2	0	11	3
Cc1ccc(C2=NNC(c3ccncc3)S2)cc1 (stereo not given)	8	-12	-1	0	/	/
COc1ccccc1/C=C/CN1CCNC(=O)C1CC(=O)NCCCc1ccccc1 (stereo not given)	1	-6	-1	0	/	/
CC(C)Nc1nc(-c2ccc(Cl)cc2)c(S(C)(=O)=O)cc1C#N	58*	-13	2	0	14	16
COC(=O)c1ccc(Cn2c([N+](=O)[O-])cnc2C)cc1	78*	-2	-1	0	-16	-3
O=C(COC(=O)/C=C/c1ccco1)NC1CCCCC1	8	7	4	0	/	/
CC(C)NC(=O)Cn1nc2c3ccccc3nc(C3CC3)n2c1=O	4	-1	2	0	/	/
CN(Cc1cccs1)C(=O)CC1(c2ccc(-c3ccccc3)cc2)CC(=O)N(C)C1=O (stereo not given)	11	-77	-1	0	/	/

Assay outcomes from PubChem BioAssay.
